Only some compounds are listed: those with a hit (about 19% of all), similar ones and a draw of the others.
TDP1 cell noCPT: qHTS for Inhibitors of human tyrosyl-DNA phosphodiesterase 1 (TDP1): qHTS in cells in absence of CPT; DT40 Tdp1-/- hTDP1 cells, no CPT, ATP luminescence, 48 h; Potency, µM (series often up to 46.2 µM), without a hit: top-dose activity change, negative = growth inhibition, hits mostly inhibitors; hit rate 15% among 420,000; AID 686978, 2013; further: potency means the concentration at half of the fitted maximal effect; nearly all actives have a fitted effect of over 55% in size
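Cells were dispensed at 400 per well, compounds added by pin tool, plates incubated ≥48 hr at 37 °C, then CellTiter-Glo added for 30 min at room temperature before luminescence reading. Line: DT40 Tdp1-/- complemented with hTDP1; camptothecin omitted.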
IL-1B inflam inh: qHTS for Inhibitors of Inflammasome Signaling: IL-1-beta AlphaLISA Primary Screen; THP-1 LPS/ATP IL-1B secretion, AlphaLISA, 16 h; active compounds read low; activity change, % at 57.5 µM; hit rate 4.7% among 360,000; AID 743279, 2014; in the data active means activity change below about -50%; inconclusive means mostly about -30% to -49%
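Secreted IL-1B measured by AlphaLISA bead assay after 16 h compound exposure of THP-1 cells; compounds (final up to 57.5 uM) added 1 h before LPS (250 ng/mL) and ATP (1.25 mM) stimulation; lower signal means less secretion.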
DT40 TDP1 CPT: qHTS for Inhibitors of human tyrosyl-DNA phosphodiesterase 1 (TDP1): qHTS in cells in presence of CPT; Potency, µM (top dose mostly 46.2 µM), inactives show top-dose activity change, negative = growth inhibition, hits mostly inhibitors; chicken DT40 Tdp1-/-;hTDP1 cells + 20 nM CPT, ATP luminescence, 48 h; hit rate 12% among 420,000; further: potency means the concentration at half of the fitted maximal effect; nearly all actives have a fitted effect of over 55% in size
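Chicken DT40 Tdp1-/- cells complemented with human TDP1, 400 cells/well, exposed to compounds plus 20 nM camptothecin for at least 48 h at 37 C; viability read as ATP content by CellTiter-Glo luminescence.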
HT1080NT lethal: qHTS for induction of synthetic lethality in tumor cells producing 2HG: qHTS for the HT-1080-NT fibrosarcoma cell line | Potency, µM (highest dose often 46.1 µM), for inactives: at the top dose activity, negative = less viability, most hits filed as cytotoxic | hit rate 1.6% among 360,000 | HT-1080-NT fibrosarcoma viability, CellTiter-Glo ATP luminescence, 48 h | AID 686970, 2013;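 further: NT is the 2HG producing partner of a matched IDH1 knockdown line; potency means the concentration at half of the fitted maximal effect; 0% = DMSO-treated cells and -100% = media-only wells without cells; nearly all actives have a fitted effect of over 55% in size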
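Viability by CellTiter-Glo luminescence after 48 h compound exposure at 37C of HT-1080-NT cells (750/well, RPMI, 5% FBS). % activity scaled between DMSO wells and medium-only wells, then curve-fitted and categorized by curve class.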
HT1080 IDH1KD tx: qHTS for induction of synthetic lethality in tumor cells producing 2HG: qHTS for the HT-1080-IDH1KD cell line; HT-1080 IDH1 knockdown viability, ATP luminescence, 48 h; Potency, µM (titrated, usually from 46.1 µM), without a hit: at the highest dose activity, negative = toxicity, usual class: cytotoxic; hit rate 2% among 360,000; AID 686971, 2013;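 further: potency means the concentration at half of the fitted maximal effect; 0% = DMSO wells and -100% = cell-free medium wells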
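CellTiter-Glo luminescence after 48 h compound exposure at 37 degrees C of IDH1-knockdown HT-1080 cells in 5% FBS RPMI. %Activity scaled between DMSO wells and cell-free media wells, with curves fitted and assigned curve classes.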
The depositor's hits bear a star; ? = inconclusive; . = no result shown. Unless noted, the call rests on the fitted dose curve; in most records, active means well fitted curve in the direction sought with a large enough effect; inconclusive means small, poorly fitted or top-dose-only effect, or another doubt; inactive means no such curve, though single readings can be large; an effect the other way counts as inactive or inconclusive. Unless noted, on the % scale 0 is the no-effect control and ±100 the full control effect.

SMILES	TDP1 cell noCPT	IL-1B inflam inh	DT40 TDP1 CPT	HT1080NT lethal	HT1080 IDH1KD tx
CCOc1cc(/C=N/NC(=O)Cn2nc([N+](=O)[O-])cc2C)cc(Br)c1OCc1ccccc1C	?	9	23µM*	?	?
Cc1ccc(NC(=O)CN2C(=O)NC3(CCCC3)C2=O)cc1S(=O)(=O)N1CCCCC1	-24%	2	-9%	14%	-1%
CCc1ccc(NC(=O)CC(c2cc(OC)c(OC)c(OC)c2)N2Cc3ccccc3C2=O)cc1 (stereo not drawn)	-4%	.	?	.	.
CCOC(=O)c1ccc(-c2ccc(/C=C(\C#N)C(=O)NCc3cccs3)o2)cc1	18µM*	10	23µM*	-1%	-2%
O=S(=O)(Cc1ccccc1)c1cnc2ccccc2n1	16µM*	-89*	16µM*	?	?
CCOc1ccc(-n2cc(C(=O)NC(C)C)c3cc(OC)c(OC)cc3c2=O)cc1	26µM*	5	?	-1%	0%
O=C(Oc1ccc(OC(=O)C2CCC2)cc1)C1CCC1	23µM*	15	?	3%	-4%
COCCCn1c(SCC(=O)NNC(=O)c2cccc(O)c2)nnc1-c1ccncc1	8%	7	10%	0%	-9%
Cc1cc(C)cc(NC(=O)c2ccc3c(c2)CCN3S(C)(=O)=O)c1	2%	-18	3%	-4%	-2%
COc1ccc(Cl)cc1NC(=O)C1CCN(S(=O)(=O)c2ccc3c(c2)CC(C)N3C(C)=O)CC1 (stereo not drawn)	21µM*	.	16µM*	.	.
Cc1ccc(NC(=O)Cn2cc(C(=O)c3ccco3)c3ccccc32)cc1C	18µM*	.	?	.	.
CN(C(=O)CSc1nnnn1-c1ccc(O)cc1)C1CCS(=O)(=O)C1 (stereo not drawn)	-5%	-6	14%	4%	3%
O=C(/C=C/c1cccc([N+](=O)[O-])c1)NCc1ccc2c(c1)OCO2	-16%	-3	-13%	-2%	1%
CN(C)c1ncnc(N(C)C)c1[N+](=O)[O-]	-2%	16	0%	1%	0%
COCCCNC(=O)c1ccc(-c2nc3ccccc3nc2-c2ccccc2)cc1	23µM*	-9	?	-3%	0%
O=C1C(=O)c2ccccc2C(O)=C1CCCCl	4.1µM*	-67*	5.8µM*	16µM*	?
Cc1ccc(Nc2nc(-c3cccnc3)nc3ccccc23)cc1	8.2µM*	-67*	18µM*	?	?
CCCCOC(=O)c1cccc(NC(=O)c2cc3ccccc3o2)c1	5.2µM*	.	13µM*	.	.
COc1ccccc1NC(=O)Cn1nc(-c2ccncc2)nc1SCC(=O)NC1CCCC1	15µM*	17	13µM*	-27%	-15%
CCCCCC(=O)N[C@@H](c1ccccc1)[C@@H](O)C(=O)O[C@H]1C[C@@]2(O)[C@@H](OC(=O)c3ccccc3)C3[C@](C)(C(=O)[C@H](OC(C)=O)C(=C1C)C2(C)C)[C@@H](O)C[C@H]1OC[C@@]31OC(C)=O (stereo partly drawn)	0.1µM*	-1	0.12µM*	?	0.0058µM*
Cc1cc(Nc2cccc(C(F)(F)F)c2)nc2ccc(NC(=O)c3ccc(N(C)C)cc3)cc12	4.6µM*	.	5.2µM*	.	.
COc1ccc(C2CC(=O)Oc3cc(O)ccc32)cc1 (stereo not drawn)	-5%	10	14%	7%	10%
O=C1c2ccccc2C(=O)N1CCCCc1cn(C[C@H]2CC[C@H](Cn3cc(CCCCN4C(=O)c5ccccc5C4=O)nn3)O2)nn1	21µM*	-7	?	3%	2%
O=C(Nc1cccc2cccnc12)c1ccc(Br)cc1Br	-4%	10	4%	-3%	0%
COc1ccc(-c2[nH]ncc2CN2CCN(C(=O)c3cccs3)CC2)c(F)c1	-17%	-5	-13%	-10%	1%
